The nature of assay [1]: NCI Yeast Anticancer Drug Screen. Data for the rad50 strain (AID 155).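 Also: 0% = growth of vehicle-only cultures of the same strain.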 As to conditions: S. cerevisiae rad50 strain growth inhibition, stronger effect = higher value. An outline of the steps: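 DNA repair mutant yeast, compound exposure, growth read-out; inhibition is taken relative to vehicle.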
Assay [2] in a line: NCI Yeast Anticancer Drug Screen. Data for the mec2-1 strain (AID 157). Particulars: S. cerevisiae mec2-1 strain, stronger effect = higher value. An outline of the steps:
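Each compound was tested on mec2-1 yeast, a strain altered in DNA damage repair or cell cycle control. Growth inhibition is reported relative to vehicle.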

Assay [3] is described as follows: NCI Yeast Anticancer Drug Screen. Data for the sgs1 mgt1 strain (AID 161).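 Also: 0% = growth of cultures given vehicle only.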 As to conditions: S. cerevisiae sgs1 mgt1 strain, stronger effect = higher value. An outline of the steps:
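Mutant yeast exposed to compound; growth scored against vehicle-only wells.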

A short description of assay [4]: NCI Yeast Anticancer Drug Screen. Data for the cln2 rad14 strain (AID 165).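 Also: 0% = growth equal to vehicle treated cultures.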 As to conditions: S. cerevisiae cln2 rad14 strain, stronger effect = higher value. The method, boiled down:
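Test compounds were added to cln2 rad14 yeast cultures; inhibition of growth was then determined by comparison with vehicle treatment.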

Assay [5] can be described thus: NCI Yeast Anticancer Drug Screen. Data for the bub3 strain (AID 167). As to conditions: S. cerevisiae bub3 mutant strain, stronger effect = higher value. An outline of the steps: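 In this screen, a yeast mutant lacking normal mitotic checkpoint function is challenged with compound. Relative growth versus vehicle gives the inhibition value.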
Assay [6] in a line: NCI Yeast Anticancer Drug Screen. Data for the mlh1 rad18 strain (AID 175). Particulars: S. cerevisiae mlh1 rad18 strain growth inhibition, stronger effect = higher value. The method, boiled down:
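Inhibition values reflect reduced growth of mutant yeast versus vehicle-treated controls following compound exposure; the mutations affect DNA damage repair.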

Setting [7] is: at 5.0 µM (retest, dose inferred, filed as 0.5).
[8] abbreviates: at 50.0 µM (retest, dose inferred, filed as 5.0).

Molecules are shown by their SMILES. The panel holds about 79,000 compounds, 15% with a hit somewhere; the sample as a whole holds those more often. A number with no mark means an inactive call. The source made the active and inactive calls. Rule as the data show it: active = growth inhibition above about 70%; inactive = the rest.

Consider `N#C[S-].[Ce+3].c1ccc(-c2ccccn2)nc1.c1ccc(-c2ccccn2)nc1.c1ccc(-c2ccccn2)nc1`, for which the growth inhibition was 63% in assay [1] (setting [7]); 98% (active) in assay [1] (setting [8]); 91.5% (active) in assay [1] (at 50.0 µM); 43% in assay [2] (setting [7]); 99% (active) in assay [2] (setting [8]); 94% (active) in assay [2] (at 50.0 µM). The growth inhibition is 51% in assay [3] (setting [7]); 99% (active) in assay [3] (setting [8]); 92.9% (active) in assay [3] (at 50.0 µM); 31% in assay [4] (setting [7]); 93% (active) in assay [4] (setting [8]); 91.5% (active) in assay [4] (at 50.0 µM). Moreover, the growth inhibition in assay [5] (setting [7]) is 55%; in assay [5] (setting [8]), 98% (active); in assay [5] (at 50.0 µM) it was 92.3% (active); in assay [6] (setting [7]), 63%; in assay [6] (setting [8]), 98% (active); in assay [6] (at 50.0 µM), 91.4% (active).
Consider `CCc1ccc2c(c1)N(CCCN(CCCl)CCCl)c1ccccc1S2`, for which the growth inhibition was -4% in assay [1] (setting [7]); 85% (active) in assay [1] (setting [8]); 98.5% (active) in assay [1] (at 50.0 µM); 44% in assay [2] (setting [7]); 59% in assay [2] (setting [8]); 99.2% (active) in assay [2] (at 50.0 µM). In addition, the growth inhibition in assay [3] (setting [7]) is -4%; in assay [3] (setting [8]) it was 89% (active); in assay [3] (at 50.0 µM), 98.6% (active); in assay [4] (setting [7]), -1%; in assay [4] (setting [8]), 53%; in assay [4] (at 50.0 µM), 96.8% (active). For the same compound, the growth inhibition was -1% in assay [5] (setting [7]); 94% (active) in assay [5] (setting [8]); 98.5% (active) in assay [5] (at 50.0 µM); -2% in assay [6] (setting [7]); 94% (active) in assay [6] (setting [8]); 98.6% (active) in assay [6] (at 50.0 µM).
Turning to `CCN(CCCl)c1cc(CN(C)C)cc(NC(=O)c2ccc(C(=O)Nc3cccc(N(CCCl)NN)c3)cc2)c1`, the growth inhibition is -6% in assay [1] (setting [7]); 91% (active) in assay [1] (setting [8]); 89.4% (active) in assay [1] (at 50.0 µM); -5% in assay [2] (setting [7]); 98% (active) in assay [2] (setting [8]); 98.2% (active) in assay [2] (at 50.0 µM). The growth inhibition in assay [3] (setting [7]) was 10%; in assay [3] (setting [8]) it was 98% (active); in assay [3] (at 50.0 µM), -2.7%; in assay [4] (setting [7]), 1%; in assay [4] (setting [8]) it was 95% (active); in assay [4] (at 50.0 µM) it was 56.2%. The growth inhibition in assay [5] (setting [7]) was -16%; in assay [5] (setting [8]), 92% (active); in assay [5] (at 50.0 µM) it was 97.8% (active); in assay [6] (setting [7]) it was 25%; in assay [6] (setting [8]), 97% (active); in assay [6] (at 50.0 µM), 98.5% (active).
Take `O=C1C(Cl)=C(Cl)C(=O)N1c1ccc(F)cc1`: the growth inhibition in assay [1] (setting [7]) was 53%; in assay [1] (setting [8]) it was 99% (active); in assay [1] (at 50.0 µM), 52%; in assay [2] (setting [7]), 42%; in assay [2] (setting [8]) it was 100% (active); in assay [2] (at 50.0 µM), 28.8%. The growth inhibition was 28% in assay [3] (setting [7]); 100% (active) in assay [3] (setting [8]); 88.3% (active) in assay [3] (at 50.0 µM); 24% in assay [4] (setting [7]); 99% (active) in assay [4] (setting [8]); 89.2% (active) in assay [4] (at 50.0 µM). In addition, the growth inhibition is 35% in assay [5] (setting [7]); 99% (active) in assay [5] (setting [8]); 90.8% (active) in assay [5] (at 50.0 µM); 45% in assay [6] (setting [7]); 100% (active) in assay [6] (setting [8]); 48.1% in assay [6] (at 50.0 µM).
For the compound `O=[N+]([O-])c1ccc(C=Cc2ccc(C(F)(F)F)cc2)cc1.[C-]#[O+].[C-]#[O+].[C-]#[O+].[Cr]`, the growth inhibition is 2% in assay [1] (setting [7]); 67% in assay [1] (setting [8]); 29% in assay [1] (at 50.0 µM); 0% in assay [2] (setting [7]); 51% in assay [2] (setting [8]); 55.8% in assay [2] (at 50.0 µM). Moreover, the growth inhibition is 17% in assay [3] (setting [7]); 60% in assay [3] (setting [8]); 72.5% (active) in assay [3] (at 50.0 µM); -22% in assay [4] (setting [7]); 60% in assay [4] (setting [8]); 26.6% in assay [4] (at 50.0 µM). For the same compound, the growth inhibition is 0% in assay [5] (setting [7]); 75% (active) in assay [5] (setting [8]); 73.2% (active) in assay [5] (at 50.0 µM); 12% in assay [6] (setting [7]); 72% (active) in assay [6] (setting [8]); 73.9% (active) in assay [6] (at 50.0 µM).
Consider `CC1C(=O)OCC1(C)O` (stereo unspecified), for which the growth inhibition was 1% in assay [1] (setting [7]); -2% in assay [1] (setting [8]); -15.2% in assay [1] (at 50.0 µM); 1% in assay [2] (setting [7]); 0% in assay [2] (setting [8]); -11.7% in assay [2] (at 50.0 µM). The growth inhibition in assay [3] (setting [7]) is -4%; in assay [3] (setting [8]) it was 0%; in assay [3] (at 50.0 µM), -5.55%; in assay [4] (setting [7]) it was 1%; in assay [4] (setting [8]), 0%; in assay [4] (at 50.0 µM), 0.75%. The growth inhibition is 2% in assay [5] (setting [7]); 2% in assay [5] (setting [8]); 46% in assay [5] (at 50.0 µM); 4% in assay [6] (setting [7]); 3% in assay [6] (setting [8]); -21.6% in assay [6] (at 50.0 µM).
On to `Oc1c(Cl)cc(Cl)cc1Cl`, for which the growth inhibition in assay [1] (setting [7]) is -1%; in assay [1] (setting [8]), 94% (active); in assay [1] (at 50.0 µM), 86.5% (active); in assay [2] (setting [7]) it was -6%; in assay [2] (setting [8]), 67%; in assay [2] (at 50.0 µM), 78% (active). In addition, the growth inhibition in assay [3] (setting [7]) was -1%; in assay [3] (setting [8]), 64%; in assay [3] (at 50.0 µM) it was 94.8% (active); in assay [4] (setting [7]) it was -8%; in assay [4] (setting [8]), 55%; in assay [4] (at 50.0 µM) it was 54.9%. In addition, the growth inhibition in assay [5] (setting [7]) is -13%; in assay [5] (setting [8]), 90% (active); in assay [5] (at 50.0 µM), 78.5% (active); in assay [6] (setting [7]), -5%; in assay [6] (setting [8]), 94% (active); in assay [6] (at 50.0 µM), 95.8% (active).

These data come from PubChem BioAssay (NCI).
